Data reported in PubChem BioAssay (EPA / NIEHS).
Inconclusive results are not listed. Active and inactive are the calls of the source. Rule for the calls, unless noted: active = hit-call score of the fitted dose curve at least 0.9, where 1 is the maximum; inactive = score below 0.9.

Key:
[1] = read-out: Pyruvate Dehydrogenase Kinase 4 (PDK4), PDK4 (gene 5166); assay: LTEA_HepaRG_PDK4: Life Technologies and Expression Analysis (LTEA) Assay for Pyruvate Dehydrogenase Kinase 4 (PDK4) using HepaRG (AID 2283525); settings: mRNA level, 48 h; actives raise or lower the signal
Outline: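 HepaRG (human liver line), 48 h chemical exposure, 8-pt half-log CRC top 100 uM, 0.5% DMSO vehicle, duplicates. Readout: TaqMan qRT-PCR of PDK4 mRNA, housekeeping-normalized; gain/loss fit relative to DMSO baseline.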

[2] = read-out: NAD(P)H dehydrogenase [quinone] 1 (NQO1), NQO1 (gene 1728); assay: LTEA_HepaRG_NQO1: Life Technologies and Expression Analysis (LTEA) Assay for NAD(P)H dehydrogenase [quinone] 1 (NQO1) using HepaRG (AID 2283526); settings: mRNA level, 48 h; actives raise or lower the signal
Outline: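 Transcript induction or suppression is quantified by qRT-PCR in human HepaRG liver cells dosed for 48 hours. Eight half-log concentrations topping at 100 uM are used, with 0.5% DMSO as vehicle and baseline.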

[3] = read-out: Nuclear factor erythroid 2-related factor 2 (Homo sapiens) (UniProt Q16236); assay: LTEA_HepaRG_NFE2L2: Life Technologies and Expression Analysis (LTEA) Assay for Nuclear factor erythroid 2-related factor 2 (NFE2L2) Transcription Factor using HepaRG (AID 2283527); settings: mRNA level, 48 h; actives raise or lower the signal;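 note: TaqMan qRT-PCR transcript level normalised to ACTB GAPDH and POLR2A housekeeping genes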
Outline: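 HepaRG, 48 h dosing, 8-pt half-log series from 100 uM in 0.5% DMSO, duplicates. Read-out: NFE2L2 mRNA by qRT-PCR (ACTB/GAPDH/POLR2A normalization). Bidirectional curve fit vs DMSO baseline.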

[4] = read-out: succinate dehydrogenase complex iron sulfur subunit B (SDHB), SDHB (gene 6390); assay: LTEA_HepaRG_SDHB: Life Technologies and Expression Analysis (LTEA) Assay for succinate dehydrogenase complex iron sulfur subunit B (SDHB) using HepaRG (AID 2283528); settings: mRNA level, 48 h; actives raise or lower the signal
Outline: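 Readout is SDHB transcript level by qRT-PCR, normalised to three housekeeping genes and fitted bidirectionally against 0.5% DMSO vehicle. Human HepaRG cells were treated for 48 h at up to 100 uM.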

[5] = read-out: solute carrier (SLCO1B1), SLCO1B1 (gene 10599); assay: LTEA_HepaRG_SLCO1B1: Life Technologies and Expression Analysis (LTEA) Assay for solute carrier (SLCO1B1) using HepaRG (AID 2283530); settings: mRNA level, 48 h; actives raise or lower the signal
Outline: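 Human HepaRG cultures treated for 48 h with an eight-concentration half-log series topping at 100 uM; SLCO1B1 measured by qRT-PCR and fitted bidirectionally relative to DMSO.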

[6] = read-out: sulfotransferase 2A1 (SULT2A1), SULT2A1 (gene 6822); assay: LTEA_HepaRG_SULT2A1: Life Technologies and Expression Analysis (LTEA) Assay for sulfotransferase 2A1 (SULT2A1) using HepaRG (AID 2283531); settings: mRNA level, 48 h; actives raise or lower the signal
Outline: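 Gene-expression endpoint in a human liver cell line: SULT2A1 mRNA change after 48 h chemical treatment, curves fitted in both directions relative to 0.5% DMSO vehicle. Concentrations spanned eight half-log steps from 100 uM.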

[7] = read-out: Transforming Growth Factor (TGFA), TGFA (gene 7039); assay: LTEA_HepaRG_TGFA: Life Technologies and Expression Analysis (LTEA) Assay for Transforming Growth Factor (TGFA) using HepaRG (AID 2283532); settings: mRNA level, 48 h; actives raise or lower the signal
Outline: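 qRT-PCR read-out of TGFA transcript, normalized to three housekeeping genes, fitted bidirectionally against 0.5% DMSO baseline. Human HepaRG cultures received chemicals for 48 h at eight half-log concentrations, top 100 uM.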

[8] = read-out: Transforming Growth Factor (TGFB1), TGFB1 (gene 7040); assay: LTEA_HepaRG_TGFB1: Life Technologies and Expression Analysis (LTEA) Assay for Transforming Growth Factor (TGFB1) Transporter using HepaRG (AID 2283533); settings: mRNA level, 48 h; actives raise or lower the signal
Outline: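 Eight-point concentration-response (max 100 uM, half-log) in HepaRG under serum-free induction conditions, 48 h. TGFB1 mRNA by qRT-PCR, housekeeping-normalized.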

[9] = read-out: Tumor necrosis factor receptor 1 (TNFRSF1A), TNFRSF1A (gene 7132); assay: LTEA_HepaRG_TNFRSF1A: Life Technologies and Expression Analysis (LTEA) Assay for Tumor necrosis factor receptor 1 (TNFRSF1A) using HepaRG (AID 2283535); settings: mRNA level, 48 h; actives raise or lower the signal
Outline: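 Assay uses 48 h chemical treatment of differentiated HepaRG monolayers, tested in duplicate at eight concentrations from 100 uM downward in 0.5% DMSO. mRNA is normalized to ACTB, GAPDH and POLR2A, with induction or suppression fitted relative to vehicle.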

[10] = read-out: Thyroid Hormone Responsive (THRSP), THRSP (gene 7069); assay: LTEA_HepaRG_THRSP: Life Technologies and Expression Analysis (LTEA) Assay for Thyroid Hormone Responsive (THRSP) using HepaRG (AID 2283536); settings: mRNA level, 48 h; actives raise or lower the signal
Outline: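 qRT-PCR read-out (Fluidigm TaqMan), housekeeping-normalized (ACTB/GAPDH/POLR2A). HepaRG, 48 h chemical exposure, 8-pt half-log series from 100 uM in 0.5% DMSO, duplicates. Bidirectional curve fit vs 0.5% DMSO baseline.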

[11] = read-out: Cellular tumor antigen p53 (Homo sapiens) (UniProt P04637); assay: LTEA_HepaRG_TP53: Life Technologies and Expression Analysis (LTEA) Assay for Tumor Protein P53 (TP53) using HepaRG (AID 2283537); settings: mRNA level, 48 h; actives raise or lower the signal
Outline: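 Read-out is TP53 transcript level by microfluidic qRT-PCR, normalised to three housekeeping genes and fitted bidirectionally against DMSO. Human HepaRG cells received compounds for 48 h, highest concentration 100 uM.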

[12] = read-out: UDP glucuronosyltransferase (UGT1A1), UGT1A1 (gene 54658); assay: LTEA_HepaRG_UGT1A1: Life Technologies and Expression Analysis (LTEA) Assay for UDP glucuronosyltransferase (UGT1A1) using HepaRG (AID 2283538); settings: mRNA level, 48 h; actives raise or lower the signal
Outline: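 Cells are plated, cultured 48 h, switched to serum-free induction medium, then dosed 48 h at eight concentrations (max 100 uM, 0.5% DMSO). RNA is isolated and UGT1A1 expression measured by qRT-PCR; changes versus DMSO are fitted in both directions.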

[13] = read-out: UDP glucuronosyltransferase (UGT1A6), UGT1A6 (gene 54578); assay: LTEA_HepaRG_UGT1A6: Life Technologies and Expression Analysis (LTEA) Assay for UDP glucuronosyltransferase (UGT1A6) using HepaRG (AID 2283539); settings: mRNA level, 48 h; actives raise or lower the signal
Outline: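 Measures mRNA change in HepaRG hepatic cells exposed 48 h to chemicals (eight-point, maximum 100 uM, 0.5% DMSO vehicle) in serum-free induction medium. Expression normalized to endogenous controls; DMSO served as negative control and baseline.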

[14] = read-out: X-box binding protein 1 (XBP1), XBP1 (gene 7494); assay: LTEA_HepaRG_XBP1: Life Technologies and Expression Analysis (LTEA) Assay for X-box binding protein 1 (XBP1) using HepaRG (AID 2283540); settings: mRNA level, 48 h; actives raise or lower the signal
Outline: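 Eight concentrations (half-log, highest 100 uM, 0.5% DMSO) tested in duplicate on HepaRG cells over 48 h in serum-free induction medium; qRT-PCR of XBP1 normalised to ACTB, GAPDH, POLR2A.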

[15] = LTEA_HepaRG_LDH_cytotoxicity: Cytotoxicity Assessment in the Life Technologies and Expression Analysis (LTEA) Assay (AID 2283563; active = hit-call score of the fitted dose curve at least 0.9, where 1 is the maximum;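 for AC50: LDH activity released into spent culture medium as a marker of cell death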)
Outline: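 Spent-medium LDH after 48 h chemical exposure of HepaRG cells in serum-free induction medium; eight concentrations, half-log dilutions from 100 uM, duplicate wells, fitted upward relative to 0.5% DMSO.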

[16] = TOX21_p53_BLA_p2_viability: Viability Assessment in the Tox21 HCT-116 p53 Agonism Beta-lactamase Assay, Phase 2 (AID 2283591; active = hit-call score of the fitted dose curve at least 0.9, where 1 is the maximum;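 note: compound exposure lasted 16 h at 37 °C; actives lower the ATP signal meaning cytotoxicity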)
Outline: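 HCT116 p53-bla cells, 4000/well, dosed after 5 h plating (217-fold dilution of DMSO stocks) and incubated 16 h at 37C. Viability taken as cellular ATP by CellTiter-Glo luminescence after 30 min RT; signal loss marks cytotoxicity.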

[17] = target: Cellular tumor antigen p53 (Homo sapiens) (UniProt P04637); assay: TOX21_p53_BLA_p2_ratio: Tox21 HCT-116 p53 Agonism Beta-lactamase Assay, Ratio, Phase 2 (AID 2283592; active = hit-call score of the fitted dose curve at least 0.9, where 1 is the maximum)
Cellular tumor antigen p53 (Homo sapiens), sequence (P04637 whole entry, looked up): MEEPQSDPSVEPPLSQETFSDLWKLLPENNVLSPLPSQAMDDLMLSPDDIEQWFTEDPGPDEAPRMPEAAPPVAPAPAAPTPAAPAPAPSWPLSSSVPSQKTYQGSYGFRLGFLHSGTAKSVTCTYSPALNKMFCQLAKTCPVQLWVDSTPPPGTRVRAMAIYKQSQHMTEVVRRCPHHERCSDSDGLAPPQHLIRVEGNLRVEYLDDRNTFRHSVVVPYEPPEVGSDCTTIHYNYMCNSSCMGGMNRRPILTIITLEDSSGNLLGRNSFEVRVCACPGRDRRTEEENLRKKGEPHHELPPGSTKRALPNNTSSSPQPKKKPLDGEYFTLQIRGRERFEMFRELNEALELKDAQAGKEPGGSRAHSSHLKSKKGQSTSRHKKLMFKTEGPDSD
Outline: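 DMSO-normalized, positive-direction endpoint derived from the 460 nm/530 nm FRET ratio in HCT116 p53 beta-lactamase reporter cells exposed 16 h at 37C and loaded with CCF4-AM for 2 h.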

[18] = ATG_XTT_Cytotoxicity: Cytotoxicity Assessment in the Attagene TRANS-FACTORIAL HepG2 Assay (AID 2283584; active = hit-call score of the fitted dose curve at least 0.9, where 1 is the maximum)
Outline: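 24 h chemical exposure of reporter-transfected HepG2; XTT signal loss vs DMSO indicates cytotoxicity.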

TIMP1, TIMP1 (gene 7076) = assay: LTEA_HepaRG_TIMP1: Life Technologies and Expression Analysis (LTEA) Assay for TIMP1 using HepaRG (AID 2283534); settings: mRNA level, 48 h; actives raise or lower the signal
Outline: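 TIMP1 induction or repression in HepaRG cells after 48 h chemical exposure (eight concentrations, highest 100 uM), assessed by normalized qRT-PCR with bidirectional fitting to DMSO controls.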

Measured: AC50

Nuclear factor erythroid 2-related factor 2 (Homo sapiens), sequence (Q16236 whole entry, looked up): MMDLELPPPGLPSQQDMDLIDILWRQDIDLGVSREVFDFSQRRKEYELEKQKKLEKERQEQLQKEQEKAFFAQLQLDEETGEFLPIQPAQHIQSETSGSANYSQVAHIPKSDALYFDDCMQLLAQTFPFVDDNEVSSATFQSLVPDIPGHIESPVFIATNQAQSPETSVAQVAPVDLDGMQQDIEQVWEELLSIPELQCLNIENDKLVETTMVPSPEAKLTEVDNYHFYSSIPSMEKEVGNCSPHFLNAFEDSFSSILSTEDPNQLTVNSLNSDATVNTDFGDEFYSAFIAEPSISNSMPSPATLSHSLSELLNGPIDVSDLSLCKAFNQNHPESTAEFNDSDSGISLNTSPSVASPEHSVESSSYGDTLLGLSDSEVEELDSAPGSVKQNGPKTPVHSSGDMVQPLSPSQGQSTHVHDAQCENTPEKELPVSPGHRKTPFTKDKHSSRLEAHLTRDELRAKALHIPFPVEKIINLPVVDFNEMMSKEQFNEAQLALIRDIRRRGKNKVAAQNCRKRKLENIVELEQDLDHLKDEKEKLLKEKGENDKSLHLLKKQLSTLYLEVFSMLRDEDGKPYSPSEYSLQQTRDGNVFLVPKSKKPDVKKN

CCOC(=O)COc1ccc2c(c1)CC(NCC(O)c1cccc(Cl)c1)CC2 (stereo not given)
active: [14] 45.8 µM | [16] 67.3 µM | [17] 70.3 µM
inactive: [1] | [2] | [3] | [4] | [5] | [6] | [7] | [8] | [9] | [10] | [11] | [12] | [13] | [15]

CCOCCOCCOCCO
inactive: [1] | [2] | [3] | [4] | [5] | [7] | [8] | [9] | [10] | [11] | [12] | [13] | [14] | [15] | [18] | [16] | [17]

O=C(O)c1cc(N=Nc2ccc(S(=O)(=O)Nc3ccccn3)cc2)ccc1O
inactive: [1] | [2] | [3] | [4] | [5] | [8] | [9] | [11] | [12] | [13] | [14] | [15] | [18] | [16] | [17]

CC(C)(O)c1coc(S(=O)(=O)NC(=O)Nc2c3c(cc4c2CCC4)CCC3)c1
inactive: [1] | [2] | [3] | [4] | [5] | [7] | [8] | [9] | [10] | [11] | [13] | [14] | [15] | [16] | [17]
active: [12] 21.5 µM

COC(=O)c1ccccc1O
inactive: [1] | [2] | [3] | [4] | [5] | [7] | [8] | [9] | [11] | [12] | [13] | [14] | [15] | [18] | [16] | [17]

COc1ccc(-n2nc(C(F)F)cc2-c2ccc(S(C)=O)cc2)cc1 (stereo not given)
inactive: [1] | [2] | [3] | [4] | [5] | [7] | [8] | TIMP1, TIMP1 (gene 7076) | [9] | [10] | [11] | [13] | [14] | [15] | [18] | [16] | [17]
active: [12] 39.6 µM

O=C(O)c1cccc(Oc2ccccc2)c1
inactive: [2] | [3] | [4] | [5] | [7] | [8] | TIMP1, TIMP1 (gene 7076) | [9] | [11] | [12] | [13] | [14] | [15] | [18] | [17]
active: [1] 50 µM

CCN(C(=O)c1cc(C)cc(OC[C@H](C)Nc2ccncc2)c1)C(C)C
inactive: [2] | [3] | [4] | [5] | [6] | [7] | [8] | [13] | [14] | [16] | [17]
active: [1] 53.7 µM | [9] 0.172 µM | [11] 9.37 µM | [12] 6.7 µM | [15] 49.7 µM

COCCOc1cc2cc(C(=O)NC3CCN(C(C)C)CC3)n(CC(=O)Nc3ccc(Cl)cn3)c2cn1
active: [1] 37.4 µM | [5] 56.5 µM | [12] 82.2 µM | [14] 12.1 µM | [15] 59.3 µM
inactive: [2] | [3] | [4] | [6] | [7] | [8] | [9] | [11] | [13]
